Data: PubChem BioAssay AID1159580 (chemical genetic matrix, 2015)
Among all 5,500 compounds or so, about 2,000 (36%) were called active. Roughly 18% stayed inconclusive and do not appear here. No stated cut-off is given here; in the data, active means normalized growth mostly below about 0.91 (no sharp cut-off); inconclusive means no clear call, values can overlap the other calls; inactive means mostly above about 0.92. Some of the results follow.

Assay: chemical genetic growth profiling, strain panel (AID 1159580);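 further: tested at 20 µM; growth read once vehicle control cultures reached saturation at 30 °C; 1 = growth at the plate median or of vehicle wells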
Details: growth OD

Measured: normalized growth

C/C=C1\[C@H]2C=C(C)C[C@]1(N)c1ccc(=O)[nH]c1C2
inactive: S. cerevisiae deletion strains, locus YJR075W, strain HOC1, stronger effect = lower value 0.997 | S. cerevisiae deletion strains, locus YKL009W, strain mrt4, stronger effect = lower value 1.01 | S. cerevisiae deletion strains, locus YKL068W, stronger effect = lower value 1.01 | S. cerevisiae deletion strains, locus YKL085W, strain MDH1 (second series), stronger effect = lower value 1 | S. cerevisiae deletion strains, locus YKL085W, strain MDH1, stronger effect = lower value 1 | S. cerevisiae deletion strains, locus YKL160W, strain elf1, stronger effect = lower value 0.989 | S. cerevisiae deletion strains, locus YKL190W, strain CNB1, stronger effect = lower value 1.01 | S. cerevisiae deletion strains, locus YKR001C, strain vps1, stronger effect = lower value 1.03 | S. cerevisiae deletion strains, locus YKR026C, strain gcn3, stronger effect = lower value 1.02 | S. cerevisiae deletion strains, locus YKR091W, strain srl3, stronger effect = lower value 1.02 | S. cerevisiae deletion strains, locus YLL001W, strain dnm1, stronger effect = lower value 1.02 | S. cerevisiae deletion strains, locus YLL026W, stronger effect = lower value 1.01 | S. cerevisiae deletion strains, locus YLL041C, strain sdh2, stronger effect = lower value 1.02 | S. cerevisiae deletion strains, locus YLR027C, strain aat2, stronger effect = lower value 1.02 | S. cerevisiae deletion strains, locus YLR039C, strain RIC1, stronger effect = lower value 1.05 | S. cerevisiae deletion strains, locus YLR058C, strain SHM2, stronger effect = lower value 1.01 | S. cerevisiae deletion strains, locus YLR102C, strain apc9, stronger effect = lower value 1.02 | S. cerevisiae deletion strains, locus YLR113W, strain HOG1, stronger effect = lower value 1.01 | S. cerevisiae deletion strains, locus YLR221C, strain rsa3, stronger effect = lower value 1.01 | S. cerevisiae deletion strains, locus YLR258W, strain gsy2, stronger effect = lower value 1.03 | S. cerevisiae deletion strains, locus YLR262C, strain YPT6 (second series), stronger effect = lower value 1.01 | S. cerevisiae deletion strains, locus YLR262C, strain YPT6, stronger effect = lower value 1.05 | S. cerevisiae deletion strains, locus YLR268W, strain sec22, stronger effect = lower value 0.992 | S. cerevisiae deletion strains, locus YLR320W, strain mms22, stronger effect = lower value 1.04 | S. cerevisiae deletion strains, locus YLR330W, strain CHS5, stronger effect = lower value 1.01 | S. cerevisiae deletion strains, locus YLR342W, strain FKS1 (second series), stronger effect = lower value 1.04 | S. cerevisiae deletion strains, locus YLR342W, strain FKS1, stronger effect = lower value 1.02 | S. cerevisiae deletion strains, locus YLR357W, strain rsc2, stronger effect = lower value 1.06 | S. cerevisiae deletion strains, locus YLR370C, strain arc18, stronger effect = lower value 1.02 | S. cerevisiae deletion strains, locus YLR371W, strain rom2, stronger effect = lower value 1.01 | S. cerevisiae deletion strains, locus YLR384C, strain iki3, stronger effect = lower value 1.02 | S. cerevisiae deletion strains, locus YLR418C, strain cdc73, stronger effect = lower value 1.02 | S. cerevisiae deletion strains, locus YML016C, strain PPZ1, stronger effect = lower value 1 | S. cerevisiae deletion strains, locus YML032C, strain rad52, stronger effect = lower value 1.01 | S. cerevisiae deletion strains, locus YML120C, strain ndi1, stronger effect = lower value 1.02 | S. cerevisiae deletion strains, locus YML124C, strain tub3, stronger effect = lower value 1.01 | S. cerevisiae deletion strains, locus YMR058W, strain fet3, stronger effect = lower value 1.02 | S. cerevisiae deletion strains, locus YMR078C, strain ctf18, stronger effect = lower value 1.02 | S. cerevisiae deletion strains, locus YMR125W, strain sto1, stronger effect = lower value 1.03 | S. cerevisiae deletion strains, locus YMR129W, stronger effect = lower value 1.03 | S. cerevisiae deletion strains, locus YMR205C, strain PFK2, stronger effect = lower value 1.07 | S. cerevisiae deletion strains, locus YMR223W, strain ubp8, stronger effect = lower value 1.03 | S. cerevisiae deletion strains, locus YMR231W, strain pep5, stronger effect = lower value 1.02 | S. cerevisiae deletion strains, locus YMR263W, strain SAP30, stronger effect = lower value 1 | S. cerevisiae deletion strains, locus YMR307W, strain GAS1, stronger effect = lower value 1.02 | S. cerevisiae deletion strains, locus YNL067W, strain RPL9B, stronger effect = lower value 1 | S. cerevisiae deletion strains, locus YNL071W, strain lat1, stronger effect = lower value 1.02 | S. cerevisiae deletion strains, locus YNL128W, strain TEP1, stronger effect = lower value 1.02 | S. cerevisiae deletion strains, locus YNL153C, strain GIM3, stronger effect = lower value 1 | S. cerevisiae deletion strains, locus YNL183C, strain NPR1, stronger effect = lower value 0.956 | S. cerevisiae deletion strains, locus YNL209W, strain ssb2, stronger effect = lower value 1.02 | S. cerevisiae deletion strains, locus YNL233W, strain BNI4, stronger effect = lower value 0.983 | S. cerevisiae deletion strains, locus YNL248C, strain rpa49, stronger effect = lower value 1.01 | S. cerevisiae deletion strains, locus YNL250W, strain rad50, stronger effect = lower value 1.01 | S. cerevisiae deletion strains, locus YNL271C, strain bni1, stronger effect = lower value 1.02 | S. cerevisiae deletion strains, locus YNL298W, strain CLA4, stronger effect = lower value 1.02 | S. cerevisiae deletion strains, locus YNL307C, strain MCK1, stronger effect = lower value 1.02 | S. cerevisiae deletion strains, locus YNL322C, strain KRE1 (second series), stronger effect = lower value 1.01 | S. cerevisiae deletion strains, locus YNL322C, strain KRE1, stronger effect = lower value 1.01 | S. cerevisiae deletion strains, locus YNR049C, strain mso1, stronger effect = lower value 1.03 | S. cerevisiae deletion strains, locus YNR052C, strain pop2, stronger effect = lower value 1.02 | S. cerevisiae deletion strains, locus YOL006C, strain TOP1, stronger effect = lower value 1.05 | S. cerevisiae deletion strains, locus YOL012C, strain htz1 0.803 | S. cerevisiae deletion strains, locus YOL147C, strain pex11, stronger effect = lower value 1.01 | S. cerevisiae deletion strains, locus YOR001W, strain rrp6, stronger effect = lower value 1 | S. cerevisiae deletion strains, locus YOR061W, strain CKA2, stronger effect = lower value 1.02 | S. cerevisiae deletion strains, locus YOR069W, strain VPS5, stronger effect = lower value 1.01 | S. cerevisiae deletion strains, locus YOR070C, strain gyp1, stronger effect = lower value 1.02 | S. cerevisiae deletion strains, locus YOR080W, strain dia2, stronger effect = lower value 1.02 | S. cerevisiae deletion strains, locus YOR083W, strain WHI5, stronger effect = lower value 0.992 | S. cerevisiae deletion strains, locus YOR106W, strain vam3, stronger effect = lower value 1.01 | S. cerevisiae deletion strains, locus YOR136W, strain idh2, stronger effect = lower value 1.02 | S. cerevisiae deletion strains, locus YOR144C, strain elg1, stronger effect = lower value 1.01 | S. cerevisiae deletion strains, locus YOR184W, strain ser1, stronger effect = lower value 1.04 | S. cerevisiae deletion strains, locus YOR231W, strain MKK1, stronger effect = lower value 1.01 | S. cerevisiae deletion strains, locus YOR265W, strain rbl2, stronger effect = lower value 1.02 | S. cerevisiae deletion strains, locus YOR270C, strain vph1, stronger effect = lower value 1.02 | S. cerevisiae deletion strains, locus YOR290C, strain snf2, stronger effect = lower value 1.01 | S. cerevisiae deletion strains, locus YOR316C, strain cot1, stronger effect = lower value 1.01 | S. cerevisiae deletion strains, locus YPL051W, strain arl3, stronger effect = lower value 0.996 | S. cerevisiae deletion strains, locus YPL055C, strain LGE1, stronger effect = lower value 1.02 | S. cerevisiae deletion strains, locus YPL078C, strain atp4, stronger effect = lower value 0.991 | S. cerevisiae deletion strains, locus YPL106C, strain sse1, stronger effect = lower value 1.06 | S. cerevisiae deletion strains, locus YPL240C, strain hsp82, stronger effect = lower value 1.03 | S. cerevisiae deletion strains, locus YPL241C, strain CIN2, stronger effect = lower value 1.01 | S. cerevisiae deletion strains, locus YPL256C, strain CLN2, stronger effect = lower value 0.99 | S. cerevisiae deletion strains, locus YPR119W, strain clb2, stronger effect = lower value 1.01 | S. cerevisiae deletion strains, locus YPR141C, strain kar3, stronger effect = lower value 1.01 | S. cerevisiae deletion strains, locus YPR163C, strain tif3, stronger effect = lower value 1.02 | S. cerevisiae deletion strains, locus YPR167C, strain met16, stronger effect = lower value 1.01 | S. cerevisiae deletion strains, strain wtn01, stronger effect = lower value 1.01 | S. cerevisiae strains, strain wild type, stronger effect = lower value 1.02
